# Results reported in PubChem BioAssay.
# Activity calls are given as the source filed them.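 Rule for the calls: active = inhibition at or above 50% relative to wild type and mutant plate controls; inactive = inhibition below 50%.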
# Experiment: inhibitors of Chlamydomonas gravitaxis, primary screen, whole organism, Chlamydomonas reinhardtii, WT vs cilia-less mutant, absorbance, 96-well (AID 463189);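 note: 0% = wild type cc124 cells in DMSO and 100% = ciliumless bld1 mutant cells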
# Conditions: OD600 absorbance, 2 days, at 10 µM, hits give high values
row,SMILES,inhibition
1,CCN1CCc2c(C#N)c(N3CCCCC3)nc(N3CCOCC3)c2C1,20.3% (inactive)
2,CC(NC(=O)Nc1nnc(C(F)(F)F)s1)(C(F)(F)F)C(F)(F)F,1.97% (inactive)
3,O=c1[nH]c2sc3c(c2c(=O)n1Cc1ccccc1)CCC3,-9.09% (inactive)
4,CC1(C)Cc2c(C#N)c(OCC(=O)c3ccccc3)nc(-c3ccoc3)c2CO1,56.8% (active)
5,O=c1[nH]c2cnccc2n1-c1ccccc1,-6.57% (inactive)
6,O=C(c1cc(N2CCCCC2)nc2ccccc12)N1CCOCC1,1.82% (inactive)
7,CC(C)(C)NC(=O)/C=N/O,25.5% (inactive)
8,COc1cc(N2CCCC2)c(OC)cc1/C=c1/sc2nc3ccccc3n2c1=O,3.75% (inactive)
9,COc1cccc(C(=O)OC2CCCN(C)C2)c1 (stereo not given),0.435% (inactive)
10,N#Cc1nc(-c2cccs2)oc1NCc1ccccc1Cl,-1.01% (inactive)
11,Cc1cc(=O)oc(C)c1C(=O)n1nc(C)c2c1C[C@@H]1[C@H]2C1(C)C,-9.72% (inactive)
12,Brc1ccc2c(c1)CNc1c(ncnc1N1CCOCC1)O2,24.2% (inactive)
13,CCOC(=O)NC1(C(F)(F)F)C(=O)NC(C)=C1C#N (stereo not given),23.5% (inactive)
14,COCc1n[nH]c(=S)n1-c1cccc2ccccc12,4.29% (inactive)
15,OC1(C2(O)CC(c3ccccc3)ON2)CCCCC1 (stereo not given),0.004% (inactive)
16,CC(C)Cc1nc(N2CCN(C(=O)Cc3ccccc3)CC2)c(C#N)c2c1COC(C)(C)C2,13.3% (inactive)
17,CCCCCNc1nc(N2CCCC2)c2c(c1C#N)CCN(C)C2,165% (active)
18,O=c1c(-c2ccc(Cl)cc2)[n+]([O-])c2ccccc2n1O,33.5% (inactive)
19,COc1ccccc1C1/C(=C(/O)c2ccc(OC(C)C)cc2)C(=O)C(=O)N1c1cc(C)on1 (stereo not given),-0.61% (inactive)
20,Cc1ccc(CNc2oc(COc3ccccc3Cl)nc2C#N)cc1,28.6% (inactive)

row,SMILES,inhibition
1,COc1ccc(/C(O)=C2\C(=O)C(=O)N(CCN(C)C)C2c2cccc(OC)c2OC)cc1Cl (stereo not given),10.3% (inactive)
2,CCC(=O)Nc1nc2ccccc2n1CCN(C)C,-5.07% (inactive)
3,CCCC(C)n1[nH]c(=O)cc1N (stereo not given),27.7% (inactive)
4,CCN(CC)CCOC(=O)c1c(C)n(C)c2ccc(OC)cc12,32.6% (inactive)
5,CN(C)CCCn1c(NC(=O)C2CCCCC2)nc2ccccc21,-0.148% (inactive)
6,COc1ccccc1NC(=O)CSc1nnc(-c2ccc(NC(C)=O)cc2)n1C,-1.17% (inactive)
7,O=C(Nc1ccc(N2CCN(C(=O)c3ccccc3)CC2)c(Cl)c1)c1ccc(Br)o1,117% (active)
8,Cc1nc2c(o1)CCc1ccccc1C2N1CCN(C)CC1 (stereo not given),29.5% (inactive)
9,CN(CCNC(=O)c1ccc(/C=N/O)nc1)Cc1ccccc1,1.08% (inactive)
10,O=C1C=C(N2CCN(C3=CC(=O)CCC3)CC2)CCC1,-18.9% (inactive)
11,Nc1nc2n(n1)C(c1cccs1)CC(c1ccc(F)cc1)N2 (stereo not given),0.994% (inactive)
12,CC(=O)/C=C(\C)NCCNc1c(F)c(F)c(CO)c(F)c1F,42.2% (inactive)
13,CC1(C)Cc2nc3sc4c(N(CCO)CCO)ncnc4c3cc2CO1,36.1% (inactive)
14,COC(=O)c1ccc(CN(C(C)=O)c2ccccc2)o1,34.2% (inactive)
15,O=C(c1ccc(=O)oc1)N1CCN(C(c2ccccc2)c2ccccc2)CC1,4.32% (inactive)
16,Cc1ccc(-n2c(SCC(=O)NCc3ccco3)nc3nc4c(cc3c2=O)COC(C)(C)C4)cc1,17% (inactive)
17,Cc1cc(=O)[nH]c(COc2ccccc2)n1,-9.35% (inactive)
18,N#Cc1nc(COc2ccccc2F)oc1NCCCn1ccnc1,-8.85% (inactive)
19,COC(=O)c1ccc(C2/C(=C(\O)c3ccc4c(c3)OCCO4)C(=O)C(=O)N2CCCN(C)C)cc1 (stereo not given),25% (inactive)
20,COc1ccc(C(=O)c2oc3nc(C)cc(C)c3c2N)cc1,23.4% (inactive)
